Measured values from PubChem BioAssay (NCI).
About 83,000 compounds went through this panel and 20% of them were active in at least one assay; those are over-represented in the sample as a whole.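 Cells were grown in 96-well plates and exposed to the test compound at a single concentration for 48 hours; results are reported as percent growth, with values below 10 considered active.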 Activity calls are given as the source filed them.

These compounds were tested on MDA-MB-468 breast (assay: NCI-60 one-dose screen, 48 h (100 = growth as untreated, 0 = no growth, -100 = all killed)). Details: 10 µM unless noted.

SMILES | growth
COc1ccc(-c2cnc(-c3ccc(F)cc3)[nH]2)cc1 | 90.3% (inactive)
Nc1ccc(-c2ccc(-c3ccccc3N)c3[nH]c4ccccc4c23)cc1 | -5.32% (active)
COc1cc(/C=C/c2cn[nH]c2-c2ccc(C)cc2)cc(OC)c1OC | 12.9% (inactive)
CC1=CCC(OC(=O)C(C)(C)CC(O)(C(C)O)C(O)C2(C)C=CC(Cc3ccc(C(C)C)cc3)(C(C)C)CC2)(C(C)C)CC1 (stereo not given) | 83.1% (inactive)
C/C(=N\O)c1ccccn1 | 97.6% (inactive)
COc1c(Br)cc(C(c2cc(Br)c(OC)c(Br)c2)c2ccccc2C(=O)O)cc1Br | 100% (inactive)
NC(=O)c1cccc(C#CCNC[C@H]2C[C@@H](n3ccc4c(Cl)ncnc43)[C@H](O)[C@@H]2O)c1 | 95.9% (inactive)
C=CCn1c(SCC(=O)Nc2ccc(C(=O)/C=C/c3ccccc3)cc2)nnc1-c1ccc(OC)c(OC)c1 | 59.5% (inactive)
N/C(=N\C(N)=N\c1nc2ccccc2s1)c1ccnc(Br)c1 | 96.6% (inactive)
O=C(Nc1ccccc1Cl)OCCN1CCOCC1 | 109% (inactive)
CC/C(=C(/c1ccc(Cl)cc1)c1ccc(OCCN2CCCC2)cc1)c1ccccc1 | 46.9% (inactive)
CC(=O)N1N=C(c2ccc(Nc3nc(Nc4ccc(F)cc4)nc(Nc4ccc(Cl)cc4)n3)cc2)CC1c1ccc(Cl)cc1 (stereo not given) | 104% (inactive)
COc1cc(NS(=O)(=O)C(C)C)cc(-c2cc(-c3ccc(N4CCNCC4)cc3)cnc2N)c1 | 92.2% (inactive)
CC(C)(C)CC(C)(C)Nc1c(-c2c(O)c3ccccc3oc2=O)nc2sc3ccccc3n12 | 22.4% (inactive)
O=C(Nc1cccc(C2=NCCN2)c1)c1ccc(-c2ccc(C(=O)Nc3cccc(C4=NCCN4)c3)cc2)cc1 | 62% (inactive)
Cn1c(=O)c2c(nc(N3CCCC3)n2C)n(C)c1=O | 99.5% (inactive)
Cc1ccc2c(c1)=C/C(=C\c1cc(-c3ccccc3)oc1O)C(=O)N=2 | 109% (inactive)
O=C1/C(=C/c2ccccc2[N+](=O)[O-])COc2ccc(O)c(O)c21 | -58% (active)
O=S(=O)(NCCNc1cc(-c2cn(-c3ccccc3)nc2-c2cccc(O)c2)ccn1)c1ccccc1 | 34.2% (inactive)
O=C(C[N+](=O)[O-])c1ccc(Cl)cc1 | 112% (inactive)

SMILES | growth
CCCC1(CN2c3ccccc3Sc3ccc(Cl)cc32)CCN(CC)C1 (stereo not given) | -64.2% (active)
CCCCCCNC(=O)Oc1ccc(/C(=C(\C)c2ccc(Cl)cc2)c2ccc(OCCN(C)C)cc2)cc1 | 84.3% (inactive)
CC1SC(c2ccc(Cl)cc2)N(CCc2cccs2)C1=O (stereo not given) | -38.4% (active)
C#CCOc1cc(/C=N/Nc2nc(-c3ccc(OC)cc3)cs2)ccc1O | 43% (inactive)
CCN1C(=O)N(CC)C2Nn3c(s/c(=C4\C(=O)N(C)c5ccccc54)c3=O)=NC21 (stereo not given) | 12.2% (inactive)
Cc1ccc(NSc2ccccc2[N+](=O)[O-])cc1 | 17.6% (inactive)
O=C1Nc2ccccc2/C1=C/c1cn(CCCn2c3ccccc3c(=O)c3ccccc32)c2ccccc12 | 96.4% (inactive)
Fc1ccc(C(c2ccc(F)cc2)C(Cl)Cl)cc1 | 104% (inactive)
CCCCCCCCCCCCCC[n+]1ccc2c(C)c3c(c(C)c2c1)c1cc(O)ccc1n3CC | -63.6% (active)
CCCCSC1=C(Cl)CN(c2ccc(Cl)cc2)C1=O | 77.9% (inactive)
C=C1C(=O)O[C@H]2[C@H]1CC/C(Cn1cc(-c3ccc(OC)cc3)nn1)=C\CC[C@@]1(C)O[C@@H]21 | -42.8% (active)
N=C(N)c1ccc(-c2ccc(-c3cccs3)s2)nc1 | -51% (active)
COc1ccc(Oc2nc(Nc3ccc(N4CCOCC4)cc3)ncc2NC(=O)c2cc(OC)cc(OC)c2)cc1 | 86.6% (inactive)
CC(C)Oc1nc2c(c(=O)n(C)c(=O)n2C)n1C | 109% (inactive)
CCOC(=O)n1cc(-c2nonc2-c2cn(C(=O)OCC)c3ccc(Br)cc23)c2ccccc21 | 85.9% (inactive)
O=C1CC(c2ccc3c(c2)OCO3)Nc2cc3c(cc21)OCO3 (stereo not given) | -11.3% (active)
Clc1ccc(C(/C=C/c2sc(Cl)nc2Cl)=N/Nc2cc(Cl)cc(Cl)c2)cc1 | 107% (inactive)
COc1ccc2c(C3=C(c4c[nH]c5ccccc45)C(=O)N(O)C3=O)coc2c1 | 88.6% (inactive)
O=C(O)COc1ccccc1F | 93.5% (inactive)
[2H]c1nc(Nc2ncc3cc(C(=O)N(C)C)n(C4CCCC4)c3n2)c([2H])c([2H])c1N1C([2H])([2H])C([2H])([2H])NC([2H])([2H])C1([2H])[2H] | 89% (inactive)
